# ± gives the standard deviation.
# T1: HaloTag-ATRX ADD domain (163-292)
# T1 chain: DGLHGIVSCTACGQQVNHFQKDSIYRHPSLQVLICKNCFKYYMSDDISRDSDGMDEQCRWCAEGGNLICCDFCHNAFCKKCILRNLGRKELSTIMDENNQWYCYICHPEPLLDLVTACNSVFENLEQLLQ
# How the values were obtained:
# Assay in all cases: peptide microarray binding signal (635 nm), min-max normalized on array (fraction of array maximum); higher = stronger binding
# Settings in all cases: peptide region: H3 5-17
# [1] = target: T1, HaloTag-ATRX ADD domain (163-292)
# Outline: (§1)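 Triplicate spots of histone 13-mer peptide–cellulose conjugates with a Cy3 tracer were printed on nitrocellulose and probed for 1 h at 4°C with biotin-labelled HaloTag reader fusions (10 nM to 1 μM) plus streptavidin-Alexa Fluor 647 or rabbit histone antibodies (1:10,000 to 1:2,000) plus anti-rabbit Alexa 647. An Axon GenePix 4000B read the 635 nm channel. Binding signal is the spot-triplicate mean intensity after min-max scaling within each library.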
# [2] = target: HaloTag-ING2 PHD (mouse Ing2 200-280)
# Outline: as §1
# [3] = target: anti-H3K4me3 antibody ab8580
# Outline: as §1
# [4] = target: anti-H3K9me3 antibody ab8898
# Outline: as §1
# [5] = peptide modifications: H3S10ph H3K14me2, binder concentration: 1:2,000 dilution
# [6] = peptide modifications: H3S10ph H3K14me2, binder concentration: 1:10,000 dilution
# [7] = peptide modifications: H3R8me2a, binder concentration: 1:2,000 dilution
# [8] = peptide modifications: H3R8me2a, binder concentration: 1:10,000 dilution
# [9] = peptide modifications: H3R8me2a H3S10ph, binder concentration: 1:2,000 dilution
# [10] = peptide modifications: H3R8me2a H3S10ph, binder concentration: 1:10,000 dilution
# [11] = peptide modifications: H3R8me2a H3K9me2, binder concentration: 1:2,000 dilution
# [12] = peptide modifications: H3R8me2a H3K9me2, binder concentration: 1:10,000 dilution
# [13] = peptide modifications: H3R8me2a H3K9me3, binder concentration: 1:2,000 dilution
# [14] = peptide modifications: H3R8me2a H3K9me3, binder concentration: 1:10,000 dilution
binder,measurement,setting,value
QTARKSTGGKAPR [H3 5-17 Q T A R K Sph T G G Kme2 A P R],peptide microarray binding signal,"[1]; peptide modifications: H3S10ph H3K14me2, binder concentration: 50 nM",0.0068 ± 0.00015
same,peptide microarray binding signal,"[1]; peptide modifications: H3S10ph H3K14me2, binder concentration: 500 nM",0.015 ± 0.00086
same,peptide microarray binding signal,"[2]; peptide modifications: H3S10ph H3K14me2, binder concentration: 10 nM",0.00597 ± 0.00047
same,peptide microarray binding signal,"[2]; peptide modifications: H3S10ph H3K14me2, binder concentration: 100 nM",0.0125 ± 0.0027
same,peptide microarray binding signal,[3]; [5],0.00874 ± 0.00064
same,peptide microarray binding signal,[3]; [6],0.0077 ± 0.0015
same,peptide microarray binding signal,[4]; [5],0.00565 ± 0.00062
same,peptide microarray binding signal,[4]; [6],0.00294 ± 0.00015
QTARKSTGGKAPR [H3 5-17 Q T A Rme2a K S T G G K A P R],peptide microarray binding signal,"[1]; peptide modifications: H3R8me2a, binder concentration: 50 nM",0.00386 ± 0.00017
same,peptide microarray binding signal,"[1]; peptide modifications: H3R8me2a, binder concentration: 500 nM",0.00367 ± 0.00047
same,peptide microarray binding signal,"[2]; peptide modifications: H3R8me2a, binder concentration: 10 nM",0.00346
same,peptide microarray binding signal,"[2]; peptide modifications: H3R8me2a, binder concentration: 100 nM",0.0034 ± 0.00021
same,peptide microarray binding signal,[3]; [7],0.0114 ± 0.0019
same,peptide microarray binding signal,[3]; [8],0.00793 ± 0.00067
same,peptide microarray binding signal,[4]; [7],0.00296 ± 0.00055
same,peptide microarray binding signal,[4]; [8],0.00565 ± 0.0013
QTARKSTGGKAPR [H3 5-17 Q T A Rme2a K Sph T G G K A P R],peptide microarray binding signal,"[1]; peptide modifications: H3R8me2a H3S10ph, binder concentration: 50 nM",0.00837 ± 0.0001
same,peptide microarray binding signal,"[1]; peptide modifications: H3R8me2a H3S10ph, binder concentration: 500 nM",0.0191 ± 0.0021
same,peptide microarray binding signal,"[2]; peptide modifications: H3R8me2a H3S10ph, binder concentration: 10 nM",0.0259 ± 0.0014
same,peptide microarray binding signal,"[2]; peptide modifications: H3R8me2a H3S10ph, binder concentration: 100 nM",0.0521 ± 0.0085
same,peptide microarray binding signal,[3]; [9],0.00508 ± 0.00076
same,peptide microarray binding signal,[3]; [10],0.00525 ± 0.00042
same,peptide microarray binding signal,[4]; [9],0.00298 ± 0.00042
same,peptide microarray binding signal,[4]; [10],0.00288 ± 4.3e-05
QTARKSTGGKAPR [H3 5-17 Q T A Rme2a Kme2 S T G G K A P R],peptide microarray binding signal,"[1]; peptide modifications: H3R8me2a H3K9me2, binder concentration: 50 nM",0.007555 ± 2.4e-05
same,peptide microarray binding signal,"[1]; peptide modifications: H3R8me2a H3K9me2, binder concentration: 500 nM",0.0185 ± 0.0016
same,peptide microarray binding signal,"[2]; peptide modifications: H3R8me2a H3K9me2, binder concentration: 10 nM",0.0456 ± 0.0053
same,peptide microarray binding signal,"[2]; peptide modifications: H3R8me2a H3K9me2, binder concentration: 100 nM",0.0526 ± 0.0031
same,peptide microarray binding signal,[3]; [11],0.032 ± 0.0036
same,peptide microarray binding signal,[3]; [12],0.0252 ± 0.0039
same,peptide microarray binding signal,[4]; [11],0.185 ± 0.023
same,peptide microarray binding signal,[4]; [12],0.104 ± 0.0059
QTARKSTGGKAPR [H3 5-17 Q T A Rme2a Kme3 S T G G K A P R],peptide microarray binding signal,"[1]; peptide modifications: H3R8me2a H3K9me3, binder concentration: 50 nM",0.00527 ± 0.0012
same,peptide microarray binding signal,"[1]; peptide modifications: H3R8me2a H3K9me3, binder concentration: 500 nM",0.0107 ± 0.0015
same,peptide microarray binding signal,"[2]; peptide modifications: H3R8me2a H3K9me3, binder concentration: 10 nM",0.0164 ± 0.0009
same,peptide microarray binding signal,"[2]; peptide modifications: H3R8me2a H3K9me3, binder concentration: 100 nM",0.019 ± 0.0012
same,peptide microarray binding signal,[3]; [13],0.0361 ± 0.011
same,peptide microarray binding signal,[3]; [14],0.0283 ± 0.011
same,peptide microarray binding signal,[4]; [13],0.208 ± 0.075
same,peptide microarray binding signal,[4]; [14],0.208 ± 0.025

# Reference: the supplement of paper PMC4022240
